The nature of experiment [1]: HepG2 liver cancer cell viability effects, profiling panel, resazurin fluorescence, 24 h, PK04 Diversity Set (AID 1172). Further: test concentration not given here. As to conditions: higher = more signal.
Experiment [2] can be described thus: basal S. cerevisiae growth modulation, no modifier, primary screen, OD600, strain BY4716, 24 h, basal condition (AID 1173). Conditions: OD600, 24 h, higher = more signal, called active from +8 up or from −8 down.
The nature of experiment [3]: MM1S myeloma cell viability, profiling panel, resazurin fluorescence, basal, 24 h, PK04 Diversity Set (AID 1174).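 Further: MM1S multiple myeloma cell line; test concentration not given here.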 As to conditions: higher = more signal, called active from +8 up or from −8 down.
Experiment [4] addresses Dihydroorotate dehydrogenase (quinone), mitochondrial (Plasmodium falciparum (isolate 3D7)) (UniProt Q08210). The experiment is described as follows: PfDHODH enzyme inhibitors, primary screen, biochemical, C-terminal His tag, absorbance 600 nm (AID 1175).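 Further: recombinant parasite enzyme with a five histidine tag at its C terminus; test concentration not given here.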 As to conditions: DCIP absorbance 600 nm, higher = more signal, called active from +8 up or from −8 down.
Experiment [5] is described as follows: P. aeruginosa biofilm formation inhibitors, primary screen, strain PAO1, LB-PBS medium, absorbance 600 nm (AID 1176). Further: test concentration not given here. As to conditions: P. aeruginosa PAO1 growth/biofilm, A600, 12 h; higher = more signal.
Experiment [6] in a line: S. cerevisiae RM11-1a growth modifiers, primary screen, strain RM11-1a, OD600, basal, 24 h (AID 1177).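 Further: cultures grown under basal conditions with no added stressor; test concentration not given here.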 Conditions: OD600, 24 h, higher = more signal, called active from +8 up or from −8 down.
The nature of experiment [7]: E. coli acrAB mutant growth effects, primary screen, E. coli filamentation inducers, strain DRC39, OD650, 24 h (AID 1178).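 Further: growth measured as culture turbidity by optical density at 650 nm; test concentration not given here.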 As to conditions: higher = more signal, called active from +8 up or from −8 down.
A short description of experiment [8]: E. coli acrAB mutant growth effects, primary screen, E. coli filamentation inducers, strain DRC39, OD650, 48 h (AID 1179).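 Further: screen aims at cell division blockers that make cells filament.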 Conditions: E. coli DRC39 delta-acrAB growth, higher = more signal, called active from +8 up or from −8 down.
Experiment [9] can be described thus: RPMI8226 myeloma cell viability, profiling panel, resazurin fluorescence, basal, 24 h, PK04 Diversity Set (AID 1180).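 Further: RPMI8826 multiple myeloma cell line at 5000 cells per well; test concentration not given here.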 As to conditions: higher = more signal.
Experiment [10] addresses E3 ubiquitin-protein ligase XIAP (Homo sapiens) (UniProt P98170). The experiment is described as follows: XIAP binders, primary screen, biophysical, small-molecule microarray, fluorescence 635 nm (AID 1181).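 Further: score merges 667 nm emission and signal to noise over triplicate slides.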 Conditions: small-molecule microarray binding, higher = more signal.

Activity calls are given as the source filed them. Unless noted, how the calls were made is not given here.

E3 ubiquitin-protein ligase XIAP (Homo sapiens), sequence (P98170 whole entry, looked up): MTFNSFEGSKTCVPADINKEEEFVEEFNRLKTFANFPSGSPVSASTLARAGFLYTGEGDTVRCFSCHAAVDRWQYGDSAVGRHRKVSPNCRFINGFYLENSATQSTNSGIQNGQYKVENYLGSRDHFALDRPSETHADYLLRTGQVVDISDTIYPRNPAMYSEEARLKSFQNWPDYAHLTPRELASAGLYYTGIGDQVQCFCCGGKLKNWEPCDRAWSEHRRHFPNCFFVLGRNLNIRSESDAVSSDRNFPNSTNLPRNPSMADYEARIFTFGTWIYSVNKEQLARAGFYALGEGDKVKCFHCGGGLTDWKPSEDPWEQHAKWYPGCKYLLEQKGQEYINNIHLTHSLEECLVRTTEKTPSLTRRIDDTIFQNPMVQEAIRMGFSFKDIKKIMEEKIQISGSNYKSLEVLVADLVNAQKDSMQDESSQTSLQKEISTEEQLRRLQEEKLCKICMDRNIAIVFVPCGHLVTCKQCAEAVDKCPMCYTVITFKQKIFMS
Dihydroorotate dehydrogenase (quinone), mitochondrial (Plasmodium falciparum (isolate 3D7)), sequence (Q08210 whole entry, looked up): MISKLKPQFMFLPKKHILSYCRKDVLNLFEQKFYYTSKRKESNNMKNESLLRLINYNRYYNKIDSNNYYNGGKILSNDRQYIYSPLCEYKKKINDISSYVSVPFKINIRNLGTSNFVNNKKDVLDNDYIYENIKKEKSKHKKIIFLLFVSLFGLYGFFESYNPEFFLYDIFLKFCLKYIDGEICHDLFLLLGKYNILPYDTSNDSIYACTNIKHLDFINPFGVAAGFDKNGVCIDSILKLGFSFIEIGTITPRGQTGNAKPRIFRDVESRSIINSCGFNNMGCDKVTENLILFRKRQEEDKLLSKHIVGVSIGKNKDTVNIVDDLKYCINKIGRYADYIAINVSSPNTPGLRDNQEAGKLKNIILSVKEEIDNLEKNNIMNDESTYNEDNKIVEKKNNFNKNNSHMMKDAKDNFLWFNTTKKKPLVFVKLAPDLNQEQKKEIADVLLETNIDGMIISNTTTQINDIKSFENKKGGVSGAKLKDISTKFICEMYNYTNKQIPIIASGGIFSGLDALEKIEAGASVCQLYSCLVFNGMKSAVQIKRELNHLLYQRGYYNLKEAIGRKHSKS

With `C=CCOC(=O)[C@H]1[C@@H]2C(=O)O[C@@H](c3ccccc3)[C@@H](c3ccccc3)N2[C@@H](c2ccc(OCCOC(=O)[C@H]3C[C@H]4C(=O)N5CCC[C@H]5C(=O)N4[C@H]3c3ccc(O)cc3)cc2)[C@]12C(=O)Nc1ccccc12`, the z-score in experiment [1] was 0.697; in experiment [2], 1.66 (inactive); in experiment [3], 0.744 (inactive); in experiment [5] it was 3.67 (inactive); in experiment [6], 1.84 (inactive); in experiment [7], -0.0749 (inactive). Also, the z-score in experiment [8] is -0.13 (inactive); in [9], 0.435. Also, the figures for the composite z-score in [4] and in [10] were -0.391 (inactive) and 0.201, respectively.

As for `CC(=O)n1cc(C(O)C2C=CC3C(=O)N(C)C(=O)C3N2Nc2ccccc2)c2ccccc21` (stereo not given), the z-score in experiment [1] is 0.362; in experiment [2], 0.125 (inactive); in experiment [3], -1.2 (inactive); in experiment [5], 1.07 (inactive); in experiment [6], 0.135 (inactive); in experiment [7], -0.321 (inactive). The z-score in experiment [8] is -0.306 (inactive); in experiment [9], -1.11. Besides, the figures for the composite z-score in experiment [4] and in experiment [10] were 0.0365 (inactive) and 0.229, respectively.

For `C=CC[C@]12N=C(c3ccc(OCCCO)cc3)O[C@H]1c1ccccc1N(Cc1ccccc1)C2=O`, the z-score in experiment [1] was -0.882; in experiment [2], 0.143 (inactive); in experiment [3], -3.28 (inactive); in experiment [5], 0.603 (inactive); in experiment [6] it was 0.492 (inactive); in experiment [7], -0.0819 (inactive). Further, the z-score in experiment [8] was 0.328 (inactive); in experiment [9], -2.3. Also, the results for the composite z-score in [4] and in experiment [10] were 0.648 (inactive) and -0.122, respectively.

As for `O=C1OCC=C[C@H]2OC34C=CCN(c5ccc6ccccc6c5)C(=O)[C@H]3N(CCCCCCO)C(=O)[C@@H]4[C@@H]12` (stereo not given in full), the z-score in [1] was 0.551; in experiment [2] it was -0.7 (inactive); in experiment [3], 0.645 (inactive); in experiment [5] it was -0.717 (inactive); in [6], -0.472 (inactive); in experiment [7], 0.841 (inactive). Also, the z-score in [8] was 0.982 (inactive); in experiment [9], 0.683. For the same compound, the composite z-score is -1.24 (inactive) in experiment [4] and 0.086 in [10].

`COCCOC(=O)N1C(=O)[C@@]2(c3cc(C#Cc4ccc(OC)cc4)ccc31)[C@H](c1ccccc1OCCO)N1[C@H](c3ccccc3)[C@H](c3ccccc3)OC(=O)[C@H]1[C@@H]2C(=O)N1CCN(c2ncccn2)CC1`: the z-score in [1] is 0.214; in experiment [2], 2.12 (inactive); in experiment [3], -0.539 (inactive); in experiment [5], 1.64 (inactive); in experiment [6], 3.89 (inactive); in [7], 0.0722 (inactive). Moreover, the z-score was 0.857 (inactive) in experiment [8] and 0.0636 in experiment [9]. Also, the composite z-score in experiment [4] is 0.478 (inactive); in experiment [10], 0.397.

Regarding `COc1ccc(CCNC(=O)[C@@]2(C)c3ccccc3C(=O)N(Cc3cc(F)cc(C(F)(F)F)c3)[C@H]2c2ccc(CO)cc2)cc1`, the z-score was -0.469 in [1]; -0.513 (inactive) in [2]; 1.02 (inactive) in experiment [3]; 0.593 (inactive) in experiment [5]; 1.1 (inactive) in experiment [6]; 0.568 (inactive) in experiment [7]. Besides, the z-score in [8] is 0.453 (inactive); in [9], 0.652. The values for the composite z-score in experiment [4] and in [10] were 0.917 (inactive) and 0.003, respectively.

Take `C=CCN1C(=O)[C@]2(O[C@H](CCO)[C@@H]([Si](C)(C)c3ccc(OC)cc3)[C@@H]2C)c2cc(N3C(=O)c4cccc5cccc3c45)ccc21`: the z-score is -5.43 in [1]; 1.7 (inactive) in experiment [2]; -8.43 (active) in experiment [3]; 0.662 (inactive) in [5]; 6.52 (inactive) in experiment [6]; 2.21 (inactive) in experiment [7]. The results for the z-score in experiment [8] and in [9] were 1.44 (inactive) and -6.23, respectively. Also, the composite z-score in experiment [4] was 1.72 (inactive); in [10], 0.0374.

As to `COc1ccc([Si](C)(C)[C@H]2[C@H](CCO)O[C@@]3(C(=O)N(C)c4c(Br)cc(C)cc43)[C@@H]2C)cc1`, the z-score in experiment [1] is -6.47; in experiment [2] it was 0.0436 (inactive); in [3] it was -9.16 (active); in experiment [5], 0.814 (inactive); in experiment [6], 3.93 (inactive); in experiment [7], -0.185 (inactive). The z-score in [8] is -1.4 (inactive); in experiment [9], -6.31. In addition, the composite z-score was 1.13 (inactive) in [4] and 0.184 in [10].

For the compound `COCCOC(=O)N1C(=O)[C@@]2(c3cc(C#CCCO)ccc31)[C@H](c1ccc(OCCO)cc1)N1[C@H](c3ccccc3)[C@H](c3ccccc3)OC(=O)[C@H]1[C@@H]2C(=O)N1CCN(c2ncccn2)CC1`, the z-score in [1] is 0.235; in experiment [2] it was 1.37 (inactive); in experiment [3] it was 0.327 (inactive); in experiment [5], 1.27 (inactive); in experiment [6], 1.24 (inactive); in experiment [7] it was -0.448 (inactive). The z-score in experiment [8] is -0.327 (inactive); in experiment [9], 0.52. For the same compound, the composite z-score in [4] was -0.547 (inactive); in experiment [10], -0.212.

With `COCCOC(=O)N1C(=O)[C@@]2(c3cc(C#CC4=CCCCC4)ccc31)[C@H](C(N)=O)[C@H]1C(=O)O[C@H](c3ccccc3)[C@H](c3ccccc3)N1[C@@H]2c1ccc(OCCO)cc1`, the z-score was -0.746 in experiment [1]; 1.04 (inactive) in experiment [2]; -1.95 (inactive) in experiment [3]; 1.67 (inactive) in experiment [5]; 2.53 (inactive) in experiment [6]; 0.0123 (inactive) in [7]. In addition, the z-score is 0.505 (inactive) in experiment [8] and -3.18 in experiment [9]. Further, the figures for the composite z-score in experiment [4] and in [10] were 0.948 (inactive) and -0.102, respectively.

As to `CCCC[C@H]1OB(O)C[C@H]2C1=C(COc1ccccc1)C[C@H]1C(=O)N(C)C(=O)[C@H]12`, the z-score in experiment [1] was -0.0384; in [2], -2.57 (inactive); in experiment [3] it was -0.508 (inactive); in experiment [5] it was -0.0946 (inactive); in experiment [6], -0.798 (inactive); in [7], -0.121 (inactive). In addition, the results for the z-score in [8] and in experiment [9] were -0.316 (inactive) and -0.59, respectively. The composite z-score in experiment [4] was -0.514 (inactive); in experiment [10] it was -0.031.

As for `O=C1OCCC/C=C\[C@H]2OC34C=CCN(Cc5ccccc5)C(=O)[C@H]3N(CCCCCCO)C(=O)[C@@H]4C12` (stereo not given in full), the z-score was 0.493 in [1]; -0.908 (inactive) in experiment [2]; -0.549 (inactive) in [3]; -0.497 (inactive) in [5]; 0.692 (inactive) in experiment [6]; 1.23 (inactive) in [7]. Besides, the z-score is 1.58 (inactive) in experiment [8] and 0.809 in experiment [9]. Moreover, the composite z-score is -0.0805 (inactive) in experiment [4] and -0.15 in [10].

Regarding `COc1ccc(C(O)C2C=CC3C(=O)N(c4ccccc4)C(=O)C3N2Nc2ccc(C(C)C)cc2)cc1OCc1ccccc1` (stereo not given), the z-score in experiment [1] was -0.217; in [2], -1.78 (inactive); in [3], -0.0284 (inactive); in experiment [5], 2.33 (inactive); in [6], 0.165 (inactive); in experiment [7] it was -1.91 (inactive). The z-score was -1.38 (inactive) in experiment [8] and -0.291 in experiment [9]. Further, the composite z-score in experiment [4] was 0.785 (inactive); in experiment [10] it was -0.0535.

The values are drawn from PubChem BioAssay.
